Laboratory results published in PubChem BioAssay AID778 (Sanford-Burnham Center for Chemical Genomics, 2007).
The campaign covered roughly 96,000 compounds. About 20,000 (21%) were called active. Only a sample is shown. Values without a mark were called inactive.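 How the source made its calls: active means CYP2C19 inhibition above a set limit at 5 µM in the primary screen (cut at about 50% in these data); inactive means the rest.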

Each compound was assayed against Cytochrome P450 2C19 (Homo sapiens) (UniProt P33261) (assay: blockers of cytochrome P450 2C19 activity – biochemical, luminescence, ADME assay, primary screen (AID 778;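 further: plate controls were negative control wells for no effect and 2.5 mM tranylcypromine positive control for full effect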)). Details: CYP2C19 Supersomes, luciferin-H EGE luminescence, 30 min; at 5 µM; hits give high values.
Sequence of Cytochrome P450 2C19 (Homo sapiens) (P33261 whole entry, looked up): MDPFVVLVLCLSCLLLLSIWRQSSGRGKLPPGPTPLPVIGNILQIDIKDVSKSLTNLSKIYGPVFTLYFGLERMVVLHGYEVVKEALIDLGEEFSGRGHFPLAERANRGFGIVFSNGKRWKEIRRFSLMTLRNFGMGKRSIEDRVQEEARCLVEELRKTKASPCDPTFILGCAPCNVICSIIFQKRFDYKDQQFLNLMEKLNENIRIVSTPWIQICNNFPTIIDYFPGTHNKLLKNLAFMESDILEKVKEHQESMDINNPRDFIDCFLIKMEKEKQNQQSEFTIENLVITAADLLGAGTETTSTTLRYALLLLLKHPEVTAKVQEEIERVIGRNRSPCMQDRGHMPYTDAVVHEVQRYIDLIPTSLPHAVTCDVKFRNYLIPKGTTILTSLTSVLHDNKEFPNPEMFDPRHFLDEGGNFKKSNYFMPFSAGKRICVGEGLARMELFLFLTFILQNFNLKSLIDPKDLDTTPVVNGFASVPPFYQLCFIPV

Compound	inhibition
Cc1nnc(SCC(=O)N2CCc3ccccc3C2)s1	42.5%
Cc1ccc(-c2nn(-c3ccccc3)cc2CN(Cc2ccccc2)C(=O)CCC(=O)O)o1	23.4%
N#Cc1c(NC(=O)CCCN2C(=O)c3ccccc3C2=O)oc(-c2ccccc2)c1-c1ccccc1	24.8%
COc1ccc(S(=O)(=O)N(C)CC(=O)Nc2ccc3c(c2)OCCO3)cc1OC	21.9%
CN(C)c1cc[n+](Cc2ccccc2)cc1	-3.4%
CCOC(=O)N1CC=C2C(C#N)=C(N)C(C#N)(C#N)[C@H](c3cccs3)[C@H]2C1	-4.5%
CCOCCCNC(=O)C(NC(=O)c1ccc(=O)[nH]c1)c1ccc(C)cc1 (centres undefined)	5.2%
CC(Oc1ccc(Cl)cc1)C(=O)OCC(=O)Nc1ncc(Cl)cc1Cl (centres undefined)	24.2%
N/C(=N\OC(=O)Nc1ccc(Cl)c(Cl)c1)c1ncc(C(F)(F)F)cc1Cl	-13.4%
Cc1n[nH]c(=O)n1-c1ccc(Oc2ccccc2)cc1	18.5%
O=C(c1ccco1)N1CCN(C(=O)C2CC(c3ccc(F)cc3)=NO2)CC1 (centres undefined)	5.3%
COCc1cc(C)nc(Nc2cc(C)ccc2C)c1C#N	19.8%
COc1ccc(C(C(=O)NCc2ccccc2)N(Cc2cccs2)C(=O)c2cnccn2)cc1 (centres undefined)	47%
O=C(CN1CCOCC1)Nc1cc(Cl)ccc1Cl	48.8%
CCCCC(=O)N1CC2(C)CN(C(=O)CCCC)CC(C)(C1)C2=O	-1.6%
CC1(C)Cc2ccccc2-c2nnc(-c3cccc(O)c3)n21	-16.2%
Nc1nc(SCCOc2ccccc2)n[nH]1	28.3%
CC1CCc2c(sc3nc4n(c(=O)c23)CCS4)C1 (centres undefined)	-6.7%
c1ccc(Cc2nn3c(Cn4cnc5ccccc54)nnc3s2)cc1	39%
Cc1c(Nc2nc3ccccc3nc2NS(=O)(=O)c2cccs2)c(=O)n(-c2ccccc2)n1C	1%
Cc1csc(OCC(=O)Nc2ccc(C)c(C)c2)n1	15.8%
O=C(NCC1CCCO1)/C(=C\c1ccco1)NC(=O)c1ccccc1 (centres undefined)	-11.9%
CCN1CC=C2C(C#N)=C(N)C(C#N)(C#N)[C@H](c3ccoc3)[C@H]2C1	7.1%
COc1cc(C2C(C(=O)c3ccc(C)o3)=C(O)C(=O)N2CCc2ccccc2)ccc1O (centres undefined)	-1.7%
CCOC(=O)C1(S(=O)(=O)c2ccccc2)CCN(Cc2ccccc2)CC1	51.8% (active)

Compound	inhibition
CC(Oc1ccc(Cl)cc1)C(=O)Nc1ncccn1 (centres undefined)	30%
Cc1cc2cc(CN(Cc3cccs3)Cc3nnnn3CC3CCCO3)c(=O)[nH]c2cc1C (centres undefined)	34.3%
Cc1cc(C)cc(N(CC(=O)Nc2c(C)n(C)n(-c3ccccc3)c2=O)S(C)(=O)=O)c1	63.2% (active)
CN(C)/C(CN1CCCCC1)=C1\N=C(c2ccccc2)OC1=O	63.8% (active)
O=C(CSCc1c(F)cccc1Cl)NCC1CCCO1 (centres undefined)	52.6% (active)
CCCn1c(SCC(=O)Nc2c(C)cccc2C)nnc1C(C)C	24.4%
COc1ccc(C(c2nnnn2C2CCCCC2)N2CCN(c3ccccc3F)CC2)cc1 (centres undefined)	80.6% (active)
O=C(Nc1nnc(CCc2ccccc2)s1)C1CCCO1 (centres undefined)	15.6%
CCOC(=O)C1CCN(C(=O)c2oc3ccc(S(=O)(=O)N4CCCCCC4)cc3c2C)CC1	40.4%
CC(C)(C)NS(=O)(=O)CC12CCC(CC1=O)C2(C)C (centres undefined)	17.8%
C=CCn1c(Oc2ccc(C(=O)OC)cc2)nc2c1c(=O)n(C)c(=O)n2C	5.6%
CCOc1ccc(Nc2oc(Cc3ccccc3)nc2C#N)cc1	30.6%
COc1cc(C(=O)N2CCN(C/C=C/c3ccccc3)CC2)cc(OC)c1C	68.8% (active)
CS(=O)(=O)N1CCCC(C(=O)N2CCOCC2)C1 (centres undefined)	-12.2%
O=C(Nc1ccccc1F)c1cc(S(=O)(=O)N2CCCCC2)cs1	62% (active)
CCCCNC(=O)CSc1nnc(-c2ccco2)n1C	20%
CCCCOC(=O)NCN1C(=O)C2C3C=CC(C3)C2C1=O (centres undefined)	-6.3%
COc1ccc(S(=O)(=O)N2CCC(C(=O)N3CCOCC3)CC2)cc1OC	7.3%
COc1ccc(CCNC(=O)CSc2nnc(CNC(=O)c3cccs3)o2)cc1OC	2.4%
COc1ccc(Cl)cc1C(=O)NCc1cn(C)nc1C	10.4%
O=C(NC1CCCCC1)N1CCc2[nH]c3ccccc3c2C1	44.1%
c1ccc2c(c1)OCC(CNc1ncnc3nc[nH]c13)O2 (centres undefined)	4%
CS(=O)(=O)c1ccc2c(c1)SC1=NC(=O)/C(=C/c3ccco3)C(=N)N12	8.6%
COC(=O)c1ccc(S(=O)(=O)c2ccc(C(=O)OC)s2)s1	24.5%
COc1ccccc1-n1cnc2cc(NS(=O)(=O)c3ccccc3)ccc21	64.8% (active)

Compound	inhibition
COc1ccccc1OCCNc1cc(N2CCOCC2)ccc1[N+](=O)[O-]	60.3% (active)
COc1ccc(CC(=O)Nc2ccc3c(c2)CCC3)cc1S(=O)(=O)N1CCOCC1	54.5% (active)
CCOc1ccc(CNC(=O)C2CCC(=O)N2C2CCCC2)cc1OC (centres undefined)	-0.1%
CCn1c(SCC(=O)c2ccc(Cl)s2)nnc1-c1cccs1	94.2% (active)
O=c1c2ccccc2nnn1CSc1nnnn1-c1ccccc1	74.2% (active)
CCCCn1c(SCc2ncc(-c3ccccc3)o2)nc2cc(S(N)(=O)=O)ccc21	25%
CCCC1CC(C)(C(=O)Cn2[nH]c(=O)ccc2=O)OC1=O (centres undefined)	0.3%
CCCCN=C1N/C(=C\c2ccco2)C(=O)N1c1ccccc1	0.7%
CCCCCN1CC(O)=C(c2ccccc2)C1=N	-0.3%
COC(=O)c1ccc(C(=O)Nc2cc(Cl)ccc2Cl)cc1NC(=O)c1ccccc1C	4.7%
Nc1cc(OC(=O)c2ccccc2Br)nn1S(=O)(=O)c1ccccc1	12.4%
Nc1nnc(SCCN2C(=O)c3ccccc3S2(=O)=O)s1	29%
c1ccc(-c2nnc3n2NC(c2ccc4c(c2)OCO4)S3)cc1 (centres undefined)	28.9%
c1ccc2cc3[nH]c(CN4CCCCC4)nc3cc2c1	82.7% (active)
O=c1cc(CSc2ccc(Cl)cc2)nc(N2CCOCC2)[nH]1	38.8%
COCCn1c(-c2ccc(OC)c(OC)c2)nc2ccccc21	0.9%
COc1ccc(OC)c(CN2C(=O)CCC2(C)C(=O)NC2CCCCCC2)c1 (centres undefined)	18.1%
Cc1nc2ccccc2cc1OCc1ccc(F)cc1	17.6%
COc1cc2cc(CN(CCN3CCCC3)C(=O)Nc3ccccc3Cl)c(=O)[nH]c2cc1OC	7.9%
O=C(c1ccccc1)c1cc(-c2ccccn2)c(N2CCOCC2)s1	14.1%
CC(C)OCCCNC(=O)CNC(=O)c1cccs1	14%
CS(=O)(=O)N(Cc1ccc(Cl)cc1)c1ccc(C(=O)NCCSCc2ccco2)cc1	-3.9%
O=C(O)COc1ccc(-c2nccc(-c3cccs3)n2)cc1	-9.2%
Cc1ccc(/C=N/NC(=O)Cn2nc(C)c(Br)c2C)o1	50.5% (active)
Cc1ccc(NC(=O)CCNS(=O)(=O)c2ccc3c(c2)oc(=O)n3C)cc1C	8%

Compound	inhibition
Nn1c(SCC(=O)NC2CCCC2)nnc1-c1ccccc1F	21.3%
CCOC(=O)NNC(=O)c1ccc(Cl)cc1	6.6%
Cc1ccc(C(C(=O)NC2CCCCC2)N(C(=O)c2csnn2)C2CC2)o1 (centres undefined)	50% (active)
Cc1ccc(N2C(=O)CC(NCc3ccc4c(c3)OCO4)C2=O)cc1Cl (centres undefined)	85% (active)
CCOc1ccc(CN2CCCN(C)CC2)cc1	-4.6%
C/C(=N\NS(=O)(=O)c1cccc([N+](=O)[O-])c1)c1cc2ccccc2o1	8.6%
CCc1nnc(NS(=O)(=O)c2ccc(N=Cc3c(C)[nH]n(-c4ccc(C)cc4)c3=O)cc2)s1	-2.3%
CCCC(=O)C1=C(N(C)c2ccccc2)CC(C)(C)C(C(=O)OC)C1=O (centres undefined)	14.5%
COc1ccccc1NC(=O)CSc1nnc(Cn2nnc(-c3ccccc3)n2)n1-c1ccccc1	27.4%
COc1ccc(CC(=O)n2nc(-c3cccnc3)nc2N)cc1	22.6%
COc1ccc(O)c(C(=O)c2cnc3onc(C(C)C)c3c2)c1	100% (active)
O=C(NCN1CCN(CCO)CC1)c1cnccn1	-8.6%
N#Cc1c2c(c(N3CCN(CCO)CC3)n3c1nc1ccccc13)CCCC2	34.5%
O=C(CN1CCOCC1)Nc1c(-c2ccccc2)c2cc(Br)ccc2[nH]c1=O	4.9%
Cc1occc1C(=O)Nc1nnc(C2CCCCC2)s1	-3.5%
COc1ccc(/C(O)=C2/C(=O)C(=O)N(c3nc(C)c(C)s3)C2c2ccco2)cc1 (centres undefined)	58.8% (active)
Cc1nn(C)c(Oc2ccc(Cl)cc2)c1C=O	27.7%
Cc1ccc(CS(=O)(=O)CCC(=O)NC2CC2)cc1	9.7%
O=C(COc1ccccc1F)NC1CC1	-8.2%
OC(c1ccccc1)c1nccn1Cc1ccccc1 (centres undefined)	81.9% (active)
Cc1cnc(NC(=O)CSc2nnc(-c3ccc(Cl)cc3Cl)n2N)s1	23.2%
CS(=O)(=O)N(CC(=O)N1CCN(Cc2ccc3c(c2)OCO3)CC1)c1ccc2c(c1)OCO2	-4.8%
Cc1oc(-c2ccccc2Cl)[n+]([O-])c1C	8.4%
Cn1cnc2c1c(=O)n(Cc1c(Cl)cccc1Cl)c(=O)n2C	49.5%
